Only some compounds are listed: those with a hit (about 19% of all), similar ones and a draw of the others.
Shiga inhibitor – Shiga toxin inhibition | Vero cells, Shiga toxin protein synthesis inhibition reporter | inhibition, % at 38.7 µM | actives 9.2% (n = 290,000); in the data active means inhibition mostly above about 28%, no sharp cut-off; inactive means mostly below about 43%
CHX counter – affects cycloheximide protein synthesis inhibition readout, counter-screen; max response, %; actives 12% (n = 300,000); cell reporter, cycloheximide protein synthesis inhibition counterscreen; in the data active means max response mostly above about 13%, no sharp cut-off; inactive means mostly below about 14%; further: read at 38.3 µM for the half of the compounds with a filed dose
Pf growth 96h – P. falciparum growth inhibition at 96 hour, primary screen for plastid delayed-death inhibitors | P. falciparum luciferase reporter growth, 96 h | actives 6.9% (n = 320,000) | AID 504834 | Potency, µM (titrated, usually from 28.7 µM), hits mostly inhibitors
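Cell-based qHTS: luciferase-tagged P. falciparum in erythrocytes (2% hematocrit, 0.05% parasitemia final) incubated with compounds for 96 hours, 37 C, 5% CO2; luciferase detection reagent then added and luminescence measured.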
AMA1-RON2 inh – AMA1-RON2 (P. falciparum) interaction inhibition | AlphaScreen AMA1-biotinylated RON2 peptide binding | actives 0.2% (n = 360,000) | Potency, µM (top dose mostly 58.2 µM), usual class: inhibitors; further: nearly all actives have a fitted effect of over 45% in size
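AMA1 (3D7) with his tag at 25 nM final met compounds first, then biotinylated RON2 peptide at 25 nM; detection used donor plus acceptor beads, 10 µg/mL apiece, read by AlphaScreen after 30 min at room temperature.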
SARS PLP yeast – blocks SARS-CoV papain-like protease in a yeast assay. S. cerevisiae expressing SARS-CoV PLpro, growth rescue. Potency, µM (series often up to 32.9 µM), most hits filed as activators. actives 0.19% (n = 330,000). AID 485353; calls by dose curve; further: nearly all actives have a fitted effect of over 55% in size
Pf growth 48h – inhibits P. falciparum growth in the first generation, 48 h; P. falciparum luciferase growth in erythrocytes, 48 h; Potency, µM (doses to about 28.7 µM), most hits filed as inhibitors; actives 5.9% (n = 310,000); AID 504832
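Firefly luciferase activity from engineered P. falciparum reports growth; inhibitors lower the luminescent signal. Cultures contained 2% hematocrit erythrocytes at 0.1% final parasitemia.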
A number is an active result; [ ] = another dose, or the depositor's remark. Unless noted, the call rests on the fitted dose curve; in most records, active means well fitted curve in the direction sought with a large enough effect; inconclusive means small, poorly fitted or top-dose-only effect, or another doubt; inactive means no such curve, though single readings can be large; an effect the other way counts as inactive or inconclusive.

For CCc1nnc(NC(=O)[C@@H](NC(=O)c2cc(OC)cc(OC)c2)C(C)C)s1 the results were Shiga inhibitor inactive, CHX counter inactive, Pf growth 96h inactive, AMA1-RON2 inh inactive, SARS PLP yeast inactive and Pf growth 48h inactive.
`CN(C)c1ccc(/C=C/C(=O)c2cccnc2)cc1` gave Shiga inhibitor 72, CHX counter 42, Pf growth 96h inactive, AMA1-RON2 inh inactive, SARS PLP yeast inactive and Pf growth 48h inactive.
COc1ccc(-c2nnc(SCC(=O)NCc3cccs3)n2C(C)C)cc1 was read as Shiga inhibitor inactive, CHX counter inactive, Pf growth 96h inconclusive, AMA1-RON2 inh inactive and SARS PLP yeast inactive.
Screening CCOc1ccc(C(=O)OCC(=O)Nc2ccc(SC(F)F)cc2)cc1OCC returned Shiga inhibitor inactive, CHX counter inactive, Pf growth 96h inactive, AMA1-RON2 inh inactive, SARS PLP yeast inactive and Pf growth 48h inactive.
For N#Cc1cc(C(=O)c2cc(Cl)ccc2O)cn(-c2ccccc2)c1=O the results were Shiga inhibitor inactive, CHX counter inactive, Pf growth 96h 1.85µM, AMA1-RON2 inh inactive, SARS PLP yeast inactive and Pf growth 48h 9.28µM.
For Cc1onc(-c2ccccc2Cl)c1C(=O)Nc1ccc(-c2nnc3n2CCCCC3)cc1 the results were Shiga inhibitor inactive, CHX counter inactive, AMA1-RON2 inh inactive, SARS PLP yeast inactive and Pf growth 48h 9.28µM.
Cc1c(CC(=O)N[C@H](C(=O)O)C(C)C)c(=O)oc2cc3c(cc12)CCC(C)(C)O3 was read as Shiga inhibitor 97.9, CHX counter 66.5, Pf growth 96h inactive, AMA1-RON2 inh inactive, SARS PLP yeast inactive and Pf growth 48h inactive.
For CN(Cc1ccccc1)C(=O)COC(=O)CCNC(=O)c1ccccc1Cl the results were Shiga inhibitor inactive, CHX counter inactive, Pf growth 96h inactive, AMA1-RON2 inh inactive, SARS PLP yeast inactive and Pf growth 48h inactive.
Cc1sc2c(c1C)C(c1ccc(C(C)(C)C)cc1)=NCC(=O)N2CC(=O)Nc1nccs1 was read as Shiga inhibitor inactive, CHX counter inactive, Pf growth 96h 10.4µM, AMA1-RON2 inh inactive, SARS PLP yeast inactive and Pf growth 48h inconclusive.
For COc1ccc(/C=N/Nc2nc(Nc3ccccc3)nc(N3CCCCC3)n2)cc1OC the results were Shiga inhibitor 147, CHX counter 34, Pf growth 96h inconclusive, AMA1-RON2 inh inactive, SARS PLP yeast inactive and Pf growth 48h inconclusive.
For COc1cc2nc(Nc3cccc(F)c3)nc(N)c2cc1OC the results were Shiga inhibitor inactive, CHX counter inactive, Pf growth 96h inconclusive, AMA1-RON2 inh inactive, SARS PLP yeast inactive and Pf growth 48h 0.415µM.
For CCOC(=O)Nc1ccc(S(=O)(=O)Nn2cnnc2)cc1 the results were Shiga inhibitor inactive, CHX counter inactive, Pf growth 96h inactive, AMA1-RON2 inh inactive, SARS PLP yeast 22µM and Pf growth 48h inactive.
Screening CSCC[C@H](NC(=O)N1CCn2c1nc1ccccc12)C(=O)NCc1ccc(F)cc1 returned Shiga inhibitor inactive, CHX counter inactive, Pf growth 96h 12µM, AMA1-RON2 inh inactive, SARS PLP yeast inactive and Pf growth 48h inconclusive.
Screening CC(=O)Nc1ccc(NC(=O)C(=O)NCC(c2ccco2)N2CCc3ccccc32)cc1 (centres undefined) returned Pf growth 96h 10µM, AMA1-RON2 inh inactive, SARS PLP yeast inactive and Pf growth 48h 13µM.
Screening CC1(C(=O)O)CCN1C(=O)COc1ccc(Cl)cc1 (centres undefined) returned AMA1-RON2 inh inactive.
For COc1ccc(C(=O)COc2ccccc2C(N)=O)cc1 the results were Shiga inhibitor inactive, CHX counter inactive, Pf growth 96h inactive, AMA1-RON2 inh inactive, SARS PLP yeast inactive and Pf growth 48h inactive.
c1csc(-c2cc(N3CCCCC3)c3ccccc3n2)c1 was read as Shiga inhibitor inactive, CHX counter inactive, Pf growth 96h inconclusive, AMA1-RON2 inh inactive, SARS PLP yeast inactive and Pf growth 48h inconclusive.
Screening CC(C)(C)c1ccc(S(=O)(=O)CCc2ccccn2)cc1 returned Shiga inhibitor 54, CHX counter 27, Pf growth 96h inactive, AMA1-RON2 inh inactive and SARS PLP yeast inactive.
For O=C(NC1CCCCC1)C(=S)NC1CCCCC1 the results were Shiga inhibitor inactive, CHX counter inactive, Pf growth 96h inactive[5.75 µM], SARS PLP yeast inactive and Pf growth 48h inactive.

Bioassay records (PubChem BioAssay)
